# Reference: the supplement of paper PMC11172423
# Test system: Madurella mycetomatis MM55
# Test: growth relative to untreated control; higher = less inhibition, active = 20 or less
# Conditions: 25 µM
# In short: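 Hyphal fragments of M. mycetomatis MM55 or F. senegalensis CBS197.79 were suspended in colourless RPMI 1640 with L-glutamine and MOPS at 68–72% transmission at 660 nm. They were exposed in 96-well plates to compound at 100 or 25 µM for 7 days at 37 °C. Viability was read with MTS (2 h, 490 nm) or resazurin (600 nm). Growth is metabolic activity relative to the untreated growth control, both corrected with a medium-plus-dye blank.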
row,SMILES,growth
1,CCNCc1cc(Nc2ccnc3cc(Cl)ccc23)ccc1O,37% (inactive)
2,C=CC(C)(C)C1=C(O)C(=O)c2ccccc2C1=O,98.8% (inactive)
3,CN(C)CCn1cnc2sc3c(c2c1=O)CCC(NCc1cccc(Cl)c1)C3 (configuration not stated),36.1% (inactive)
4,C[C@@H](O[C@H]1OCCN(Cc2n[nH]c(O)n2)[C@H]1c1ccc(F)cc1)c1cc(C(F)(F)F)cc(C(F)(F)F)c1,89.8% (inactive)
5,CN(C)CCNC(=O)c1ccc(Nc2nccc(-c3ccc(Cl)c(Cl)c3)n2)cc1,5.83% (active)
6,CCc1ccc2c(c1O)CCN(C)C2Cc1ccccc1Cl (configuration not stated),21.4% (inactive)
7,Nc1nc2ccccc2n1CC(O)c1ccc(Cl)cc1Cl (configuration not stated),95.4% (inactive)
8,CC(=O)[C@@]1(O)CC[C@H]2[C@H]3CCC4=CC(=O)CC[C@@]4(C)[C@H]3CC[C@@]21C,80.2% (inactive)
9,O=C(c1ccc(Nc2nccc(-c3ccc(C(F)(F)F)c(Cl)c3)n2)cc1)N1CC(O)C1,103% (inactive)
10,Cc1c[nH]c(-c2cccc(C(=O)NC3CCC(CCN4CCc5ccc(C#N)cc5CC4)CC3)c2)n1 (configuration not stated),38.2% (inactive)
11,C[C@H]1O[C@@H](O[C@H]2[C@@H](O)C[C@H](O[C@H]3[C@@H](O)C[C@H](O[C@H]4CC[C@@]5(C)[C@H](CC[C@@H]6[C@@H]5CC[C@]5(C)[C@@H](C7=CC(=O)OC7)CC[C@]65O)C4)O[C@@H]3C)O[C@@H]2C)C[C@H](O)[C@@H]1O,94.5% (inactive)
12,Nc1nc(S)c2[nH]cnc2n1,71.8% (inactive)
13,CC(C)(C)c1nn(-c2ccc(Cl)cc2)c2[nH]c(=O)c(CNCc3ccc4c(c3)OCO4)cc12,5.51% (active)
14,NC1CCc2nc(-c3cccnc3)nc(Nc3ccc(C(F)(F)F)cc3)c2C1 (configuration not stated),71.4% (inactive)
15,CCOCCCNc1nc2cc(OC)c(OC)cc2c2nc(-c3ccccc3)nn12,95.5% (inactive)
16,Cc1cccnc1Nc1cn2cc(-c3ccnc(OC(C)C)n3)ccc2n1,36.1% (inactive)
17,Clc1ccc(Nc2nc3cnc(NC4CC4)nc3n2C2CCNCC2)cc1Cl,73.7% (inactive)
18,Cn1nc(-c2cccc(C#N)c2)c2cc(-c3n[nH]c(C4CCCN4)n3)ccc21 (configuration not stated),92.7% (inactive)

row,SMILES,growth
1,CC(=O)N1CCN(c2ccc(OC[C@H]3CO[C@](Cn4ccnc4)(c4ccc(Cl)cc4Cl)O3)cc2)CC1,3.29% (active)
2,COc1ccc(CCN(C)CCCC(C#N)(c2ccc(OC)c(OC)c2)C(C)C)cc1OC (configuration not stated),76.9% (inactive)
3,CC(C)Oc1ccc(-c2nc(-c3cccc4c3CC[C@@H]4NCCO)no2)cc1C#N,3.06% (active)
4,CC(=O)Nc1ccc(NC(=O)c2cc(-c3ccc(C)cc3O)n[nH]2)cc1,85.3% (inactive)
5,CC(C)c1cc(Oc2ccccc2)cc(C(C)C)c1NC(=S)NC(C)(C)C,111% (inactive)
6,CO[C@H]1C[C@H](O[C@H]2[C@H](C)O[C@@H](O[C@@H]3/C(C)=C/C[C@@H]4C[C@@H](C[C@]5(C=C[C@H](C)[C@@H](C6CCCCC6)O5)O4)OC(=O)[C@@H]4C=C(C)[C@@H](O)[C@H]5OC/C(=C\C=C\[C@@H]3C)[C@]54O)C[C@@H]2OC)O[C@@H](C)[C@@H]1O,101% (inactive)
7,CN(C)CCCN1c2ccccc2Sc2ccc(Cl)cc21,4.01% (active)
8,COc1ccc2nc3cc(Cl)ccc3c(Nc3cc(CN4CCCC4)c(O)c(CN4CCCC4)c3)c2n1,76.3% (inactive)
9,CC(C)CC(NCCc1ccccc1O)c1ccccn1 (configuration not stated),41.8% (inactive)
10,Cc1cc(C)c2cc(C(=O)N[C@@H](C)c3ccccc3)[nH]c2c1,7.91% (active)
11,Cc1cc(Nc2cn3cc(-c4cnn(C(F)F)c4)ccc3n2)nc(C)n1,95.2% (inactive)
12,O=C(NCCN1CCCCC1)c1cncc(-c2ccc(Cl)c(Cl)c2)c1,52.1% (inactive)
13,Cc1c(-c2ccc(-c3ccccc3F)cc2)nc2ccc(F)cc2c1C(=O)O,115% (inactive)
14,Cc1cccnc1Nc1cn2cc(-c3cccc(OCC(F)(F)F)n3)ccc2n1,119% (inactive)
15,Cc1c(O)cccc1C(=O)N[C@@H](CSc1ccccc1)[C@H](O)CN1C[C@H]2CCCC[C@H]2C[C@H]1C(=O)NC(C)(C)C,83.9% (inactive)
16,CN(C)c1cc(NC(=O)CNC(C)(C)C)c(O)c2c1C[C@H]1C[C@H]3[C@H](N(C)C)C(O)=C(C(N)=O)C(=O)[C@@]3(O)C(O)=C1C2=O,69.1% (inactive)
17,CC(=O)Oc1ccccc1C(=O)Nc1ncc([N+](=O)[O-])s1,87.7% (inactive)
18,c1ccc(Nc2cc(Nc3cc(-c4ccccc4)[nH]n3)nc3ccnn23)cc1,8.39% (active)

# Same assay, conditions: 100 µM
row,SMILES,growth
1,CCNCc1cc(Nc2ccnc3cc(Cl)ccc23)ccc1O,2.65% (active)
2,C=CC(C)(C)C1=C(O)C(=O)c2ccccc2C1=O,164% (inactive)
3,CN(C)CCn1cnc2sc3c(c2c1=O)CCC(NCc1cccc(Cl)c1)C3 (configuration not stated),5.28% (active)
4,C[C@@H](O[C@H]1OCCN(Cc2n[nH]c(O)n2)[C@H]1c1ccc(F)cc1)c1cc(C(F)(F)F)cc(C(F)(F)F)c1,5.09% (active)
5,CN(C)CCNC(=O)c1ccc(Nc2nccc(-c3ccc(Cl)c(Cl)c3)n2)cc1,4.93% (active)
6,CCc1ccc2c(c1O)CCN(C)C2Cc1ccccc1Cl (configuration not stated),6.23% (active)
7,Nc1nc2ccccc2n1CC(O)c1ccc(Cl)cc1Cl (configuration not stated),6.46% (active)
8,CC(=O)[C@@]1(O)CC[C@H]2[C@H]3CCC4=CC(=O)CC[C@@]4(C)[C@H]3CC[C@@]21C,83.8% (inactive)
9,O=C(c1ccc(Nc2nccc(-c3ccc(C(F)(F)F)c(Cl)c3)n2)cc1)N1CC(O)C1,131% (inactive)
10,Cc1c[nH]c(-c2cccc(C(=O)NC3CCC(CCN4CCc5ccc(C#N)cc5CC4)CC3)c2)n1 (configuration not stated),88.4% (inactive)
11,C[C@H]1O[C@@H](O[C@H]2[C@@H](O)C[C@H](O[C@H]3[C@@H](O)C[C@H](O[C@H]4CC[C@@]5(C)[C@H](CC[C@@H]6[C@@H]5CC[C@]5(C)[C@@H](C7=CC(=O)OC7)CC[C@]65O)C4)O[C@@H]3C)O[C@@H]2C)C[C@H](O)[C@@H]1O,73.2% (inactive)
12,Nc1nc(S)c2[nH]cnc2n1,92.8% (inactive)
13,CC(C)(C)c1nn(-c2ccc(Cl)cc2)c2[nH]c(=O)c(CNCc3ccc4c(c3)OCO4)cc12,6.74% (active)
14,NC1CCc2nc(-c3cccnc3)nc(Nc3ccc(C(F)(F)F)cc3)c2C1 (configuration not stated),5.34% (active)
15,CCOCCCNc1nc2cc(OC)c(OC)cc2c2nc(-c3ccccc3)nn12,120% (inactive)
16,Cc1cccnc1Nc1cn2cc(-c3ccnc(OC(C)C)n3)ccc2n1,6.2% (active)
17,Clc1ccc(Nc2nc3cnc(NC4CC4)nc3n2C2CCNCC2)cc1Cl,73% (inactive)
18,Cn1nc(-c2cccc(C#N)c2)c2cc(-c3n[nH]c(C4CCCN4)n3)ccc21 (configuration not stated),74.9% (inactive)

row,SMILES,growth
1,CC(=O)N1CCN(c2ccc(OC[C@H]3CO[C@](Cn4ccnc4)(c4ccc(Cl)cc4Cl)O3)cc2)CC1,3.16% (active)
2,COc1ccc(CCN(C)CCCC(C#N)(c2ccc(OC)c(OC)c2)C(C)C)cc1OC (configuration not stated),98.8% (inactive)
3,CC(C)Oc1ccc(-c2nc(-c3cccc4c3CC[C@@H]4NCCO)no2)cc1C#N,3.42% (active)
4,CC(=O)Nc1ccc(NC(=O)c2cc(-c3ccc(C)cc3O)n[nH]2)cc1,82.5% (inactive)
5,CC(C)c1cc(Oc2ccccc2)cc(C(C)C)c1NC(=S)NC(C)(C)C,166% (inactive)
6,CO[C@H]1C[C@H](O[C@H]2[C@H](C)O[C@@H](O[C@@H]3/C(C)=C/C[C@@H]4C[C@@H](C[C@]5(C=C[C@H](C)[C@@H](C6CCCCC6)O5)O4)OC(=O)[C@@H]4C=C(C)[C@@H](O)[C@H]5OC/C(=C\C=C\[C@@H]3C)[C@]54O)C[C@@H]2OC)O[C@@H](C)[C@@H]1O,125% (inactive)
7,CN(C)CCCN1c2ccccc2Sc2ccc(Cl)cc21,3.82% (active)
8,COc1ccc2nc3cc(Cl)ccc3c(Nc3cc(CN4CCCC4)c(O)c(CN4CCCC4)c3)c2n1,40% (inactive)
9,CC(C)CC(NCCc1ccccc1O)c1ccccn1 (configuration not stated),41.6% (inactive)
10,Cc1cc(C)c2cc(C(=O)N[C@@H](C)c3ccccc3)[nH]c2c1,69.4% (inactive)
11,Cc1cc(Nc2cn3cc(-c4cnn(C(F)F)c4)ccc3n2)nc(C)n1,58.6% (inactive)
12,O=C(NCCN1CCCCC1)c1cncc(-c2ccc(Cl)c(Cl)c2)c1,5.8% (active)
13,Cc1c(-c2ccc(-c3ccccc3F)cc2)nc2ccc(F)cc2c1C(=O)O,83.3% (inactive)
14,Cc1cccnc1Nc1cn2cc(-c3cccc(OCC(F)(F)F)n3)ccc2n1,8.06% (active)
15,Cc1c(O)cccc1C(=O)N[C@@H](CSc1ccccc1)[C@H](O)CN1C[C@H]2CCCC[C@H]2C[C@H]1C(=O)NC(C)(C)C,88.2% (inactive)
16,CN(C)c1cc(NC(=O)CNC(C)(C)C)c(O)c2c1C[C@H]1C[C@H]3[C@H](N(C)C)C(O)=C(C(N)=O)C(=O)[C@@]3(O)C(O)=C1C2=O,104% (inactive)
17,CC(=O)Oc1ccccc1C(=O)Nc1ncc([N+](=O)[O-])s1,95.6% (inactive)
18,c1ccc(Nc2cc(Nc3cc(-c4ccccc4)[nH]n3)nc3ccnn23)cc1,10.5% (active)
